PubChem BioAssay (NCI)
The panel holds about 83,000 compounds, 20% with a hit somewhere; the sample as a whole holds those more often.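 Note: values are percent growth. 100 is the growth of untreated cells, values between 100 and 0 indicate rising inhibition; between -100 and 0 indicates cell death.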 Unmarked numbers belong to inactive results. Calls of active or inactive are those of the source. Rule for the calls: active = growth percent below 10; inactive = the rest.

Test system: PC-3 prostate
Assay: NCI-60 one-dose screen, 48 h (100 = growth as untreated, 0 = no growth, -100 = all killed)
Conditions: 10 µM unless noted

Point of comparison: CCOC(CNC(=O)c1cccc([N+](=O)[O-])c1)OCC, growth 102%. Against it:
- CNc1cc(C(=O)O)nc(NC)n1 — lower, 94.9%
- Brc1ccc2c(c1)CN(C1CCCCC1)CO2 — lower, 91.6%
- COc1ccc(-c2ccc(NNC(=O)c3ccc(F)cc3)nn2)cc1OC — lower, 73.5%
- CN(C)C(=S)Sc1ccc([N+](=O)[O-])cc1[N+](=O)[O-] — lower, 28.1%
- CCN(CC)CC(C)Nc1ccc(C)c2sc3ccccc3c(=O)c12 (stereo unspecified) — lower, 47.6%
- CN(C)Cc1ccc[nH]1 — lower, 99.2%
- CNC(=O)c1cc(Oc2cccc3nc(NC(=O)Nc4cc(C(F)(F)F)cc(C(F)(F)F)c4)ccc23)ccn1 — lower, 52.8%
- CC1=CC[C@@H]2C(C)(C)[C@@H](O)CC[C@@]2(C)[C@@H]1COc1ccc2ccc(=O)oc2c1 — lower, 30.6%
- CC(=O)CC(=O)SC1=NCCS1 — lower, 89.9%
- CSc1cccc([N+](=O)[O-])c1 — lower, 96.9%
- O=C1/C(=C\c2cccn2Cc2ccccc2)c2ccccc2N1c1c(Cl)cccc1Cl — lower, 51.4%
- COc1ncnc2c(-c3ccccc3)cn(COCc3ccccc3)c12 — lower, 25.2%

In the case of CCN=C1C=CC(=C(c2ccc(N(CC)CC)cc2)c2ccc(N(CC)CC)cc2)c2ccccc21, the growth is reported as -66.8% (active).
For O=C(CSc1nc2ccc([N+](=O)[O-])cc2[nH]1)Nc1ccc(F)c(Cl)c1, the growth was 8.99% (active).
In the case of C=C(C)[C@@H]1CC[C@]2(C(=O)NCCCN)CC[C@]3(C)[C@H](CC[C@@H]4[C@@]5(C)CC[C@H](O)C(C)(C)[C@@H]5CC[C@]43C)[C@@H]12, the growth is reported as -53.8% [100 µM] (active).
